# In PubChem BioAssay (NCATS):
# Inconclusive results are not listed. A call without a number means that no potency is given here. Activity calls are given as the source filed them. Unless noted, calls come from the whole dose curve; as a rule, active = well fitted curve in the direction sought with a large enough effect; inconclusive = small, poorly fitted or top-dose-only effect, or another doubt; inactive = no such curve, though single readings can be large; an effect the other way counts as inactive or inconclusive.
# Key:
# [1] = qHTS for Inhibitors of the Functional Ribonucleoprotein Complex (vRNP) of Lassa (LASV) Arenavirus: LASV Primary Screen - GLuc reporter signal (AID 1347082; calls by dose curve; tested in HEK293 reporter line; note: nearly all actives have a fitted effect of over 60% in size; note: potency is the fitted concentration of half-maximal effect)
# [2] = qHTS for Inhibitors of the Functional Ribonucleoprotein Complex (vRNP) of Lymphocytic Choriomeningitis Arenaviruses (LCMV): Viability assay - alamar blue signal for LCMV Primary Screen (AID 1347085; calls by dose curve; tested in HEK293 reporter line; note: nearly all actives have a fitted effect of over 80% in size; note: potency is the fitted concentration of half-maximal effect)
# [3] = qHTS of pediatric cancer cell lines to identify multiple opportunities for drug repurposing: Primary screen for SJ-GBM2 cells (AID 1347091); note: potency is the fitted concentration of half-maximal effect
# How it was run: (§1)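 Cell viability, CellTiter-Glo luminescence; 500-1,000 cells/well, 8- or 11-point titration, 48 h compound exposure at 37 degrees C, 5% CO2. Controls: DMSO neutral, bortezomib 2.3 µM final as positive.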
# [4] = qHTS of pediatric cancer cell lines to identify multiple opportunities for drug repurposing: Primary screen for A673 cells (AID 1347092); note: nearly all actives have a fitted effect of over 45% in size; note: potency is the fitted concentration of half-maximal effect
# How it was run: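 A673 cells (500-1,000 cells/well) were treated 48 hours at 37 degrees C with compounds at 11-point (0.78 nM to 46 µM) or 8-point (0.59 nM to 46 µM) dilutions. Viability read by CellTiter-Glo luminescence; concentration-response curves fitted.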
# [5] = qHTS of pediatric cancer cell lines to identify multiple opportunities for drug repurposing: Primary screen for SK-N-MC cells (AID 1347093); note: potency is the fitted concentration of half-maximal effect
# How it was run: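 Metabolically active cells were quantified by ATP-dependent luminescence (CellTiter-Glo, 15 min at room temperature) following 48 h treatment. Cells had been plated at 500-1,000 per well and settled for 5 h beforehand.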
# [6] = qHTS of pediatric cancer cell lines to identify multiple opportunities for drug repurposing: Primary screen for BT-37 cells (AID 1347094); note: potency is the fitted concentration of half-maximal effect
# How it was run: (§2)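 ATP-based luminescence (CellTiter-Glo) quantifies viability after a 48-hour exposure. Compounds are dosed across 8 or 11 final concentrations; DMSO and 2.3 µM bortezomib serve as controls.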
# [7] = qHTS of pediatric cancer cell lines to identify multiple opportunities for drug repurposing: Primary screen for NB-EBc1 cells (AID 1347095); note: potency is the fitted concentration of half-maximal effect
# How it was run: as §2
# [8] = qHTS of pediatric cancer cell lines to identify multiple opportunities for drug repurposing: Primary screen for Saos-2 cells (AID 1347097); note: nearly all actives have a fitted effect of over 40% in size; note: potency is the fitted concentration of half-maximal effect
# How it was run: as §2
# [9] = qHTS for Inhibitors of the Functional Ribonucleoprotein Complex (vRNP) of Lassa (LASV) Arenavirus: Viability assay - alamar blue signal for LASV Primary Screen (AID 1347083; calls by dose curve; tested in HEK293 reporter line; note: nearly all actives have a fitted effect of over 80% in size; note: potency is the fitted concentration of half-maximal effect)
# [10] = qHTS of pediatric cancer cell lines to identify multiple opportunities for drug repurposing: Primary screen for TC32 cells (AID 1347089); note: nearly all actives have a fitted effect of over 60% in size; note: potency is the fitted concentration of half-maximal effect
# How it was run: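 TC32 cells, 500-1,000/well in growth medium, compound-treated 48 h at 37 °C; viability from CellTiter-Glo luminescence. Primary screen: MIPE 11-point (0.78 nM–46 µM final), NPC 8-point (0.59 nM–46 µM final); confirmatory at 11-point dilutions.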
# [11] = qHTS of pediatric cancer cell lines to identify multiple opportunities for drug repurposing: Primary screen for DAOY cells (AID 1347090); note: nearly all actives have a fitted effect of over 55% in size; note: potency is the fitted concentration of half-maximal effect
# How it was run: as §1
# [12] = qHTS of pediatric cancer cell lines to identify multiple opportunities for drug repurposing: Primary screen for U-2 OS cells (AID 1347096); note: nearly all actives have a fitted effect of over 50% in size; note: potency is the fitted concentration of half-maximal effect
# How it was run: (§3)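 Cells (500-1,000/well) rested 5 h, then received compounds for 48 h; metabolically active cells were measured by CellTiter-Glo luminescence. Final concentrations spanned up to 46 µM (MIPE, 11-point) or 0.59 nM-46 µM (NPC, 8-point) in primary screens, 11-point in follow-ups.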
# [13] = qHTS of pediatric cancer cell lines to identify multiple opportunities for drug repurposing: Primary screen for LAN-5 cells (AID 1347100); note: potency is the fitted concentration of half-maximal effect
# How it was run: as §3
# [14] = molecular target: Nucleoprotein (Lymphocytic choriomeningitis virus (strain Armstrong)) (UniProt P09992); experiment: qHTS for Inhibitors of the Functional Ribonucleoprotein Complex (vRNP) of Lymphocytic Choriomeningitis Arenaviruses (LCMV): LCMV Primary Screen - GLuc reporter signal (AID 1347086; calls by dose curve; note: series mostly up to about 57 µM; nearly all actives have a fitted effect of over 70% in size)
# Nucleoprotein (Lymphocytic choriomeningitis virus (strain Armstrong)), sequence (P09992 whole entry, looked up): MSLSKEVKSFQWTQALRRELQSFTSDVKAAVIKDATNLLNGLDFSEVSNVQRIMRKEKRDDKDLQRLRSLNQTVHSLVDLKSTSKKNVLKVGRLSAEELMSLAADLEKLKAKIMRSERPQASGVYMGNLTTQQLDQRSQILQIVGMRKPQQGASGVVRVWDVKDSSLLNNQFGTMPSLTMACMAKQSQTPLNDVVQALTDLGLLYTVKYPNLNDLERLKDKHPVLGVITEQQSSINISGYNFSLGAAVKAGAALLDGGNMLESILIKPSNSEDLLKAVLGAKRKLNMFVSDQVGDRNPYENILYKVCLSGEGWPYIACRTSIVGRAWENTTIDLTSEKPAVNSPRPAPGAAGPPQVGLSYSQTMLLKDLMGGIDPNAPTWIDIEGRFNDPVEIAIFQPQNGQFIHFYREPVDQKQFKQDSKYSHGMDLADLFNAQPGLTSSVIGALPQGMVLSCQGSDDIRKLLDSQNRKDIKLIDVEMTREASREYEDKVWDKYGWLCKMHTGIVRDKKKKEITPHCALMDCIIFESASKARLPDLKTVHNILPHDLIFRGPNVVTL
# [15] = qHTS of pediatric cancer cell lines to identify multiple opportunities for drug repurposing: Primary screen for NB1643 cells (AID 1347099); note: potency is the fitted concentration of half-maximal effect; nearly all actives have a fitted effect of over 50% in size
# How it was run: as §2
# [16] = qHTS of pediatric cancer cell lines to identify multiple opportunities for drug repurposing: Primary screen for SK-N-SH cells (AID 1347098); note: nearly all actives have a fitted effect of over 65% in size; note: potency is the fitted concentration of half-maximal effect
# How it was run: as §3
compound,measurement,setting,value
O=C(Nc1ccncc1)C(=O)c1cn(Cc2ccc(Cl)cc2)c2ccccc12,Potency,[1],inactive
same,Potency,[2],54.4 nM (active)
same,Potency,[3],41.8 nM (active)
same,Potency,[4],74.3 nM (active)
same,Potency,[5],66.2 nM (active)
same,Potency,[6],217 nM (active)
same,Potency,[7],26.4 nM (active)
same,Potency,[8],37.2 nM (active)
CC=C(C)C(=O)N[C@@H](c1ccccc1)[C@@H](O)C(=O)O[C@H]1C[C@@]2(O)[C@@H](OC(=O)c3ccccc3)[C@@H]3[C@]4(OC(C)=O)CO[C@@H]4C[C@H](O)[C@@]3(C)C(=O)[C@H](OC(C)=O)C(=C1C)C2(C)C,Potency,[1],inactive
same,Potency,[9],3.4 nM (active)
same,Potency,[10],1.3 nM (active)
same,Potency,[11],3.7 nM (active)
same,Potency,[5],1 nM (active)
same,Potency,[12],inactive
same,Potency,[8],13.2 nM (active)
same,Potency,[13],1 nM (active)
O=c1cc(N2CCOCC2)oc2c(-c3cccc4c3sc3ccccc34)cccc12,Potency,[1],inactive
same,Potency,[2],inactive
same,Potency,[14],inactive
C[C@](O)(COc1ccc(C#N)cc1)C(=O)Nc1ccc(C#N)c(C(F)(F)F)c1,Potency,[1],inactive
same,Potency,[9],38500 nM (active)
same,Potency,[10],inactive
same,Potency,[12],inactive
same,Potency,[15],23500 nM (active)
Cc1cccc(-c2[nH]ncc2-c2ccc3ncccc3n2)n1,Potency,[1],inactive
same,Potency,[2],inactive
same,Potency,[14],inactive
Cc1cnc(Nc2ccc(OCCN3CCCC3)cc2)nc1Nc1cccc(S(=O)(=O)NC(C)(C)C)c1,Potency,[1],inactive
same,Potency,[2],inactive
same,Potency,[14],inactive
Cc1c(N)nc([C@H](CC(N)=O)NC[C@@H](N)C(N)=O)nc1C(=O)N[C@H](C(=O)N[C@@H](C)[C@H](O)[C@@H](C)C(=O)N[C@@H](C(=O)NCCc1nc(-c2nc(C(=O)NCCC[S+](C)C)cs2)cs1)[C@@H](C)O)C(O[C@H]1O[C@H](CO)[C@H](O)[C@@H](O)[C@@H]1O[C@H]1O[C@H](CO)[C@@H](O)[C@H](OC(N)=O)[C@H]1O)c1cnc[nH]1 (some centres not stated),Potency,[1],inactive
same,Potency,[9],7690 nM (active)
same,Potency,[14],inactive
same,Potency,[10],4150 nM (active)
same,Potency,[3],1480 nM (active)
same,Potency,[5],833 nM (active)
same,Potency,[6],1370 nM (active)
same,Potency,[7],1320 nM (active)
same,Potency,[12],inactive
same,Potency,[8],1660 nM (active)
same,Potency,[16],inactive
same,Potency,[15],1660 nM (active)
same,Potency,[13],526 nM (active)
C#CC1(O)CCC2C3CCC4=CC(=O)CCC4(C)C3CCC21C (configuration not stated),Potency,[1],inactive
same,Potency,[9],inactive
same,Potency,[10],inactive
same,Potency,[3],inactive
same,Potency,[4],inactive
same,Potency,[6],inactive
same,Potency,[12],inactive
same,Potency,[16],inactive
same,Potency,[15],23500 nM (active)
same,Potency,[13],inactive
C[C@@]12OC(=O)[C@]1([C@@H](O)[C@@H]1C=CCCC1)NC(=O)[C@H]2CCCl,Potency,[1],34300 nM (active)
same,Potency,[2],24300 nM (active)
same,Potency,[10],7390 nM (active)
same,Potency,[11],118 nM (active)
same,Potency,[3],10.5 nM (active)
same,Potency,[4],46.9 nM (active)
same,Potency,[5],8.3 nM (active)
same,Potency,[6],96.8 nM (active)
same,Potency,[7],10.5 nM (active)
same,Potency,[12],235 nM (active)
same,Potency,[8],37.2 nM (active)
same,Potency,[16],171 nM (active)
same,Potency,[15],74.3 nM (active)
same,Potency,[13],52.6 nM (active)
CO[C@H]1CCC(O[C@H]2C[C@H]([C@]3(C)CC[C@]4(C[C@H](O)[C@@H](C)[C@@H]([C@@H](C)C=C(C)C(=O)[C@H](C)C[C@H](C)C(=O)O)O4)O3)O[C@]3(O[C@@H]([C@H]4O[C@@](O)(CO)[C@H](C)C[C@H]4C)C[C@H]3C)[C@H]2C)O[C@H]1C (some centres not stated),Potency,[1],inactive
same,Potency,[2],inactive
same,Potency,[14],inactive
same,Potency,[10],18600 nM (active)
same,Potency,[11],4690 nM (active)
same,Potency,[3],2090 nM (active)
same,Potency,[4],1480 nM (active)
same,Potency,[5],187 nM (active)
same,Potency,[7],209 nM (active)
same,Potency,[8],2640 nM (active)
same,Potency,[16],30400 nM (active)
same,Potency,[15],1050 nM (active)
same,Potency,[13],372 nM (active)
O=C(Nc1ccc(F)c(C(F)(F)F)c1)Nc1nnc(-c2ccncc2)s1,Potency,[1],inactive
same,Potency,[2],13700 nM (active)
CC(C)(C)c1cc(NC(=O)Nc2ccc(-c3cn4c(n3)sc3cc(OCCN5CCOCC5)ccc34)cc2)no1,Potency,[1],inactive
same,Potency,[2],inactive
same,Potency,[14],inactive
O=C(c1cc(Cc2n[nH]c(=O)c3ccccc23)ccc1F)N1CCN(C(=O)C2CC2)CC1,Potency,[1],inactive
same,Potency,[2],inactive
same,Potency,[14],inactive
CNC(=O)c1cc(Oc2ccc(NC(=O)Nc3ccc(Cl)c(C(F)(F)F)c3)c(F)c2)ccn1,Potency,[1],inactive
same,Potency,[14],inactive
Cc1ccnc(NS(=O)(=O)c2ccc(NC(=O)Nc3ccc(S(=O)(=O)Nc4nccc(C)n4)cc3)cc2)n1,Potency,[1],inactive
same,Potency,[2],685 nM (active)
CC(=O)Nc1ccc(OC[C@](C)(O)C(=O)Nc2ccc([N+](=O)[O-])c(C(F)(F)F)c2)cc1,Potency,[1],inactive
same,Potency,[2],10900 nM (active)
same,Potency,[10],inactive
same,Potency,[11],inactive
same,Potency,[3],inactive
same,Potency,[4],inactive
same,Potency,[7],inactive
same,Potency,[12],inactive
same,Potency,[8],inactive
same,Potency,[13],inactive
N#Cc1ccc(NC(=O)Nc2ccccc2Br)c2n[nH]nc12,Potency,[1],inactive
same,Potency,[2],inactive
same,Potency,[14],inactive
CN1C(=O)c2ccccc2C1=O,Potency,[1],inactive
same,Potency,[2],inactive
same,Potency,[14],inactive
Cc1ccc(F)c(NC(=O)Nc2ccc(-c3cccc4[nH]nc(N)c34)cc2)c1,Potency,[1],inactive
same,Potency,[2],inactive
same,Potency,[14],inactive
CC(C)(N)C(=O)N[C@H](COCc1ccccc1)C(=O)N1CCC2(CC1)CN(S(C)(=O)=O)c1ccccc12,Potency,[1],inactive
same,Potency,[2],inactive
same,Potency,[14],inactive
O=C(C1CC1)N1CC[C@@H](Cn2c(-c3ccc(-c4ccc5occc5c4)cc3)nc3cnccc32)C1,Potency,[1],inactive
same,Potency,[2],10900 nM (active)
CS(=O)(=O)c1ccc(C(=O)Nc2ccc(Cl)c(-c3ccccn3)c2)c(Cl)c1,Potency,[1],inactive
same,Potency,[2],inactive
same,Potency,[14],inactive
CNCc1ccc(-c2[nH]c3cc(F)cc4c3c2CCNC4=O)cc1,Potency,[1],inactive
same,Potency,[2],inactive
same,Potency,[14],inactive
CNc1nccc(-c2cccnc2Oc2cc(C(=O)Nc3cccc(C(F)(F)F)c3)ccc2C)n1,Potency,[1],inactive
same,Potency,[2],inactive
same,Potency,[14],inactive
O=S(=O)(N=Cc1c(O)ccc2ccccc12)c1cccs1,Potency,[1],inactive
same,Potency,[14],inactive
